# Test results reported in PubChem BioAssay (NCI).
# About 83,000 compounds went through this panel and 20% of them were active in at least one assay; those are over-represented in the sample as a whole.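 A percent growth of 40 corresponds to 60% growth inhibition; 0 means no net growth; -100 means all cells died. Active threshold: below 10.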 A number with no mark means an inactive call. Calls of active or inactive are those of the source.
# What was measured:
# Assay in all cases: NCI-60 one-dose screen, 48 h (100 = growth as untreated, 0 = no growth, -100 = all killed)
# Settings in all cases: 10 µM
# SR leukemia = system: SR leukemia
# RPMI-8226 leukemia = system: RPMI-8226 leukemia
# OVCAR-8 ovarian = system: OVCAR-8 ovarian
# OVCAR-5 ovarian = system: OVCAR-5 ovarian
# OVCAR-4 ovarian = system: OVCAR-4 ovarian
# SK-OV-3 ovarian = system: SK-OV-3 ovarian
# IGROV1 ovarian = system: IGROV1 ovarian
# OVCAR-3 ovarian = system: OVCAR-3 ovarian
# HS 578T breast = system: HS 578T breast
# NCI/ADR-RES ovarian = system: NCI/ADR-RES ovarian
Compound,growth (SR leukemia),growth (RPMI-8226 leukemia),growth (OVCAR-8 ovarian),growth (OVCAR-5 ovarian),growth (OVCAR-4 ovarian),growth (SK-OV-3 ovarian),growth (IGROV1 ovarian),growth (OVCAR-3 ovarian),growth (HS 578T breast),growth (NCI/ADR-RES ovarian)
CC1(O)CCCCC1O (centres undefined),103%,98.6%,105%,103%,107%,101%,90.9%,120%,102%,105%
O=C(CN1CCNCC1)N1CCOCC1,82.6%,99.3%,91.9%,109%,110%,110%,115%,122%,102%,107%
CCOC(=O)c1coc(C(=O)OCC)c1C(=O)OCC,113%,126%,118%,114%,119%,120%,112%,111%,117%,119%
COC(=O)c1ccccc1N(C)C,78.2%,100%,105%,114%,101%,95.7%,106%,106%,105%,101%
CN(C)C(C)(C)CC(C)(C)C,93.5%,110%,109%,102%,108%,109%,106%,100%,104%,103%
CCCNc1ccc(C2=NCCCN2)cc1,96.9%,98.2%,95.4%,101%,100%,107%,86%,99.2%,103%,95.2%
C=CC(=O)OCCCCCCCC,82.6%,104%,105%,101%,109%,108%,114%,103%,109%,105%
CN(C)CCC(=O)c1ccc(O)cc1,105%,89.6%,102%,115%,108%,110%,113%,97.4%,112%,106%
NC(C(=O)O)c1ccc([N+](=O)[O-])cc1 (centres undefined),113%,116%,112%,92.2%,107%,96.4%,109%,107%,117%,105%
CC(=O)OCC(=O)[C@@]1(O)CC[C@H]2[C@@H]3CC[C@@H]4C[C@H](O)CC[C@]4(C)[C@H]3C(=O)C[C@@]21C,95.2%,95.1%,107%,112%,116%,109%,93.3%,122%,100%,110%
CC1NC(=O)NC1CCCCCC(=O)O (centres undefined),118%,84%,94.8%,97.6%,112%,109%,125%,108%,106%,113%
CN(C)c1ccc(C(c2ccc(O)cc2)c2ccc(N(C)C)cc2)cc1,67.5%,80.1%,94.1%,98.6%,94.9%,104%,106%,92.5%,91.8%,93.9%
Oc1ccccc1-c1nnco1,90.4%,86.8%,98.9%,107%,83.1%,91.1%,86.3%,101%,45.1%,93.1%
COc1ccccc1NC(=O)c1cc2cc(Br)ccc2cc1O,-5.13% (active),-29.6% (active),9.55% (active),104%,18.7%,1.19% (active),-46% (active),4.13% (active),6.12% (active),5.05% (active)
CCCCNC1(C#N)CCN(Cc2ccccc2)CC1,115%,99.2%,96.4%,88.9%,103%,97.1%,91.9%,132%,101%,88.3%
CCN(CC)c1ccc2nc3ccc(=[N+](CC)CC)cc-3oc2c1,22.5%,6.38% (active),-9.58% (active),-30.1% (active),-88.7% (active),-9.43% (active),-31.8% (active),-7.91% (active),58.1%,90.3%

Compound,growth (SR leukemia),growth (RPMI-8226 leukemia),growth (OVCAR-8 ovarian),growth (OVCAR-5 ovarian),growth (OVCAR-4 ovarian),growth (SK-OV-3 ovarian),growth (IGROV1 ovarian),growth (OVCAR-3 ovarian),growth (HS 578T breast),growth (NCI/ADR-RES ovarian)
O=C(O)C(Cc1ccccc1)C(=O)O,101%,109%,109%,111%,96.3%,103%,113%,110%,104%,106%
O=C(NN=C1CCCCC1)C(=O)NN=C1CCCCC1,83.7%,99.6%,100%,105%,115%,101%,127%,123%,115%,114%
COC(=O)Nc1cccc(Cl)c1OC,101%,99.3%,106%,92.6%,111%,116%,110%,111%,95.4%,110%
COc1ccc(C(O)c2ccccc2)cc1 (centres undefined),102%,108%,97.3%,102%,92.6%,99.2%,99.3%,107%,108%,105%
O=C(Nc1cccc(NC(=O)Nc2cc(C(F)(F)F)ccc2Cl)c1)Nc1cc(C(F)(F)F)ccc1Cl,-15.6% (active),-14.5% (active),14.3%,27.7%,7.2% (active),36.2%,26.9%,-5.64% (active),18.9%,26.2%
C1CNC(C2=NCCN2)=N1,96.1%,109%,102%,105%,105%,104%,107%,94.2%,101%,108%
O=c1[nH]nc(SC2CCCCC2)c(=O)[nH]1,97.6%,102%,101%,99%,98.9%,93.2%,101%,96.2%,92%,94.3%
O=c1[nH]cc(Cl)cc1O,76.2%,69.9%,91%,106%,101%,101%,91%,88.3%,91%,
OCCN1CCOCC1,104%,107%,110%,101%,110%,109%,117%,122%,106%,116%
CNc1nc(NC)c2cn[nH]c2n1,96.7%,99.2%,111%,106%,108%,97.2%,109%,114%,101%,108%
COC(=O)/C=C\C(=O)OC,103%,114%,108%,116%,115%,118%,113%,119%,113%,111%
O=[N+]([O-])c1ccc(-c2ncc(-c3ccc(Br)cc3)o2)cc1,124%,78.8%,109%,105%,97.3%,112%,100%,129%,129%,104%
Nc1ccccc1C(=O)Nc1ccc(Cl)cc1Cl,50%,63.9%,83.1%,100%,87.5%,99.2%,35.9%,93.7%,87.4%,90.7%
CC(C)=CC(=O)OC(=O)C=C(C)C,94.7%,109%,99.7%,104%,119%,96.8%,106%,101%,120%,117%
N#CSc1cc(S(N)(=O)=O)ccc1N,116%,109%,102%,107%,108%,108%,106%,113%,115%,108%
